From the supplement of paper PMC6555819

Key:
Assay in all cases: PBM binding z-score (relative to random genomic background probes); higher = stronger binding; sequences stand for … in GC…GCGATTGACAGCGTAGAATGAAGG
[1] = system: FXR:RXRa (NR concentration 270 nM, RXRa partner concentration 90 nM)
In short: (§1)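 Binding buffer was PBS pH 7.4 with 2% milk, 0.02% Triton X-100, 1 mM DTT, 0.2 mg/mL BSA and 0.4 mg/ml salmon testes DNA. In it, ligand-free nuclear receptor dimers were incubated 1 h on custom Agilent 4×180K protein-binding microarrays carrying double-stranded probes. Antibodies against each partner (one per run) detected binding, and z-scores were calculated against random background probes after regression normalization of scanned fluorescence.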

[2] = system: LXRa:RXRa (NR concentration 270 nM, RXRa partner concentration 90 nM)
In short: as §1

[3] = system: LXRa homodimer (NR concentration 270 nM)
In short: as §1

[4] = system: LXRb:RXRa (NR concentration 270 nM, RXRa partner concentration 90 nM)
In short: as §1

[5] = system: LXRb homodimer (NR concentration 270 nM)
In short: as §1

[6] = system: PPARa:RXRa (NR concentration 270 nM, RXRa partner concentration 90 nM)
In short: as §1

[7] = system: PPARg:RXRa (NR concentration 180 nM, RXRa partner concentration 90 nM)
In short: as §1

[8] = system: PPARg:RXRa 270nM:90nM, anti-RXR (NR concentration 270 nM, RXRa partner concentration 90 nM)
In short: as §1

[9] = system: PPARg:RXRa 30nM:10nM, anti-RXR (NR concentration 30 nM, RXRa partner concentration 10 nM)
In short: as §1

[10] = system: PPARg:RXRa 90nM:30nM, anti-RXR (NR concentration 90 nM, RXRa partner concentration 30 nM)
In short: as §1

Sequence	PBM binding z-score [1]	PBM binding z-score [2]	PBM binding z-score [3]	PBM binding z-score [4]	PBM binding z-score [5]	PBM binding z-score [6]	PBM binding z-score [7]	PBM binding z-score [8]	PBM binding z-score [9]	PBM binding z-score [10]
TCATATAGGCAATACAGGTGAAAGTCGGCATCTA	1.06	0.731	0.422	0.906	-0.3	1.3	0.823	1.91	3.62	2.85
ACAGACAGGTGAGTGAAGGTAAGTCAGCTGGACG	0.17	0.000763	-0.483	-0.528	-0.65	0.236	0.568	-0.129	-0.0839	-0.0489
CGTCCAAGGTCATAGGAGGTCAGTGATGACAGAT	7.57	7.22	5.1	5.96	1.02	5.77	5.63	5.82	2.23	4.02
ACAGACAGGTGATGAAGGTAAATCAGGCTATCAT	-0.0911	-0.136	-0.0858	0.169	-0.557	0.252	0.707	0.0594	-0.0828	-0.0561
CCTAGCAGGCCAGGGTCATTCAAGCATTTCGCTT	2.69	2.29	-0.0917	2.54	-0.65	3.66	0.697	1.82	-0.631	0.991
TTACCAAGGTGACAGGTCGTTGATGCACGCCTTG	0.924	1.02	0.111	0.582	-0.664	2.56	3.23	4.37	1.99	3.62
CCTACTGGGCCAAAAAGGTCGTTGATGCCGATAA	0.402	0.901	0.0143	1.24	-0.786	2.45	1.08	1.81	0.344	1.24
CCTTACAGGTCACTGACAGGTTATAGCATTTGGA	6.15	4.93	2.19	3.88	0.942	5.23	4.78	4.44	2.1	3.27
TCTTGCAGATCAATAGAGGTTAAGAAAGTGCGCT	0.606	3.34	0.219	2.04	-0.44	1.9	-0.17	1.1	1.84	1.35
ATCGCTAGGTAACCAAGTTCAGTGAATGCCGAAC	-0.315	0.156	-0.0176	-0.126	-0.754	0.318	-0.0825	-0.186	-0.453	-0.0897
AGTCAAAGTTCAGGACGGGGTAACGTAAAGCACG	4.41	4.06	1.34	2.69	1.48	3.58	4.9	5.07	2.19	4.12
GGAACGATGGCAAAGTTGATAGCATCTGTCGACG	-0.553	-0.632	-0.475	-0.708	-0.97	0.994	1.79	3.3	1.16	2.88
CGGAGTAGGTTATGGGGCATTCAGGCAACGGTGA	0.339	0.3	0.0885	0.718	-0.187	2.92	4.95	5.93	5.09	6.03
CCTAGTTGGTCAGGAGGTCATACACCGGATATGA	3.81	3.61	2.79	3.13	0.702	3.89	2.72	3.82	1.58	2.89
GATACAGGGTCAAGCCCAGAGTACGCGTATTGAT	7.02	4.26	-0.0405	3.88	-0.376	5.68	6.04	5.82	2.34	4.41
TTACCAAGGTGAGATGAGGTCGTTGATCCAACTC	1.78	1.68	-0.0824	1.1	-0.44	2.03	0.772	1.32	0.775	1.01
AGAATGAGGTTTAGATCAGGGAAACAGAATACAT	0.0195	-0.0666	-0.0558	-0.395	-0.223	-0.306	0.649	0.00462	0.223	0.354
ACTATTAGTTGAGACGAGGGCAACGGATAGGTTG	0.259	0.127	-0.147	0.0625	0.209	0.0596	0.652	-0.1	-0.0194	-0.207
GTAGACAGGTGAAACGCAGGTAACTCAGGGTGGC	0.081	0.114	-0.34	-0.0403	-0.733	0.941	0.744	0.425	-0.305	0.121

Sequence	PBM binding z-score [1]	PBM binding z-score [2]	PBM binding z-score [3]	PBM binding z-score [4]	PBM binding z-score [5]	PBM binding z-score [6]	PBM binding z-score [7]	PBM binding z-score [8]	PBM binding z-score [9]	PBM binding z-score [10]
GGAACGAGGGCATTCGAGTTGATACCATGGCGAT	0.529	1.7	-0.438	0.458	-0.357	1.44	1.06	0.855	-0.156	0.405
CCGACTGGGGCATAAGGTTATCATAAGCCAGCCC	0.297	0.921	-0.134	0.498	-1.15	1.94	2.31	3.06	1.39	3.18
TTGCCAAGGTGAGCTGAGGTCGTTGATCCAACTC	1.5	0.918	-0.266	0.415	-1.74	1.46	-0.358	0.302	-0.768	-0.564
CAAACTAGTTCACGAAAGGTCAAAGTCGAATGAC	6.34	7.45	7.18	6.48	2.77	5.65	4.37	5.37	2.24	4.32
CCTAGTTGGTCAGGAGGTCACCCACCGGATATGA	3.56	3.31	1.59	3.13	0.503	4.04	2.76	3.87	1.01	2.98
TCTTGTAGATCAATAGAGGTTAAGCAAGTGCGCT	0.958	2.62	0.281	1.34	-0.1	2.08	0.0342	1.71	2.75	2.4
AGAATAAGGTTACCAAAGATCAGGGAAACGCTTG	1.76	5.91	0.165	2.57	-0.0188	2.93	1.84	2.41	0.732	1.67
GCGACTGGGGCAAGGCAGGTTACCATAAGGTTGG	-0.183	0.247	-0.418	-0.0825	-0.867	0.979	0.978	0.49	-0.677	0.000745
AAGACAGGGTCATCGTAGGCCAGAGTACGCACAG	7.28	5.76	0.0665	4.06	0.0441	6.02	5.91	5.77	2.38	3.94
CCTATTAGTTGACCATAAGAGCAACCGAAGCTCG	0.554	0.617	1	0.594	1.16	0.283	0.521	0.101	0.292	-0.0122
ACAGACAGGCGAGTGAAGGTAACTCAGCTGGACG	0.222	-0.221	-0.463	-0.649	-0.426	-0.25	0.686	-0.142	-0.453	-0.153
CGTCAAAGTTTAAGGTAACGTAACAGAAAGCAGC	0.503	0.447	-0.218	0.466	-0.063	0.794	0.72	1.11	0.465	0.749
GCATATAGGTAATACAAGGTGTAAGTCCGATTGT	0.0456	-0.21	-0.0292	-0.487	-0.137	0.159	0.975	0.539	0.405	0.179
CGTCCAAGGTCAAGGTCTGTGAAAGAGACTCGAA	7.12	4.99	0.422	3.92	0.346	5.39	4.93	5.76	1.41	3.96
CGTCAAATTTCAACTAAGGTAACGTAAAGCACGC	1.08	0.429	0.483	0.87	0.711	0.628	0.633	0.149	0.303	0.502
ACAGACAGGTGATGGAGGTAACTCAGGCTATCAT	-0.104	-0.199	-0.062	-0.121	-0.598	0.109	0.789	-0.241	-0.252	-0.291
TGTCAAAGTTCAATGGTAACGTAAGTATCCACAC	5.2	5.16	2.81	3.03	0.934	4.31	6.86	6.53	4.18	6.12
CCTTACGAGTCACTCCAGGTTATAGCATCGGAGT	1.35	4.98	1.69	1.55	0.939	0.751	0.539	0.0713	-0.0643	-0.0945
